Screens (PubChem BioAssay)
Shown are actives, neighbours in structure and some others; about 0.82% of the full set was active somewhere.
Keap1-Nrf2 PPI: Keap1-Nrf2 protein-protein interaction inhibitors, primary screen, biochemical, fluorescence polarization, single point; Keap1 Kelch-Nrf2 peptide fluorescence polarization, 1536-well; inhibition, % at 9.4 µM; Kelch-like ECH-associated protein 1 (Homo sapiens), Q14145; AID 504523, 2011; hit rate 0.15% among 340,000; in the data active = inhibition above about 12%; inconclusive = no clear call, values can overlap the other calls; inactive = below about 7.3%;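 note: human Keap1 Kelch domain with fluorescein labeled Nrf2 9mer peptide probe; higher means more block of Keap1 binding to Nrf2 peptide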
Target sequence (Q14145 whole entry, looked up, the tested form may be a part): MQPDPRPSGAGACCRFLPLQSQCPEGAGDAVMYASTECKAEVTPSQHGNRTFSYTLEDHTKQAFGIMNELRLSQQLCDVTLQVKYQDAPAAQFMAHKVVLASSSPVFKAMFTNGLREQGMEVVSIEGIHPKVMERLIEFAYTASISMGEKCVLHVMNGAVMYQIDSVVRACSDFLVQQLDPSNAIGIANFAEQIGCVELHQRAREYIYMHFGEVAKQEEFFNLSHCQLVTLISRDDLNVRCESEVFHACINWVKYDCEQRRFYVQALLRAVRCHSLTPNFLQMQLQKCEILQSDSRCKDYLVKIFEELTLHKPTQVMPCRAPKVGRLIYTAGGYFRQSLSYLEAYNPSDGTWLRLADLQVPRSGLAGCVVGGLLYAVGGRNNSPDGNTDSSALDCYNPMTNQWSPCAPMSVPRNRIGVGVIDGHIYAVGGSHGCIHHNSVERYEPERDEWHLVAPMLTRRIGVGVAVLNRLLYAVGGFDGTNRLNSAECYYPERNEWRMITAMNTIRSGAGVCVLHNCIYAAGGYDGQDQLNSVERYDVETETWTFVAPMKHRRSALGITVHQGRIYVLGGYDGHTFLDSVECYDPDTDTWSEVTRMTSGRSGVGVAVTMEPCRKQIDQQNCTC
C-LANA FP: inhibitors of KSHV C-LANA binding to DNA, primary screen, biochemical, fluorescence polarization, FAM-LBS DNA, MBP-C-LANA, single point; inhibition, % at 9 µM; AID 504423, 2011; Kaposi's sarcoma herpesvirus LANA C-terminal domain (residues 932-1162) DNA binding; hit rate 0.078% among 340,000;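 active = highest replicate inhibition at or above 60% at 9 µM, even if other replicates fall short; inactive = all replicates below 60% inhibition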
Cardiac RTF inh: cardiac RTF calcium sensitivity inhibitors, primary screen, biochemical, IANBD-TnC fluorescence, EC70 calcium | AID 493244, 2011 | inhibition, % at 7.15 µM | Troponin I, cardiac muscle (Homo sapiens) + Troponin T, cardiac muscle (Homo sapiens) + … | IANBD-labeled cardiac RTF, Ca2+ fluorescence | hit rate 0.12% among 340,000;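 active = inhibition above the mean inhibition of all tested compounds plus 3 SD, cut at about 17% in these data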;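 note: assay run at fixed EC70 calcium of 1.6 mM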
eLon inh: inhibitors of E. coli Lon protease, primary screen, biochemical, fluorescence polarization; P0A9M0; purified E. coli Lon protease; inhibition, % at 7.94 µM; hit rate 0.42% among 360,000; AID 602123, 2011; in the data active = inhibition above about 13%, passing the limit was not always enough
RTF Ca sens act: cardiac RTF calcium sensitivity activators, primary screen, biochemical, IANBD-TnC fluorescence, EC20 calcium. Troponin I, cardiac muscle (Homo sapiens) + Troponin T, cardiac muscle (Homo sapiens) + …. IANBD-labeled TnC RTF fluorescence at EC20 calcium; 0% EC20 calcium, 100% full calcium. activation, % at 7.2 µM. hit rate 0.24% among 340,000;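 active = activation above the mean over all tested compounds plus 3 SD, cut at about 30% in these data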;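 note: rise in fluorescence read as greater calcium sensitivity of cardiac thin filaments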
Of the large screens only hits and unclear results are named; the others gave an inactive call.

CN=c1scc(C)n1/N=C/c1ccc(O)c(O)c1O	none
COc1cccc(C(O)c2nc(/C=C/c3ccc(C(F)(F)F)cc3)cs2)c1 (stereo unspecified)	none (no result: Keap1-Nrf2 PPI, C-LANA FP, Cardiac RTF inh, RTF Ca sens act)
CC(=O)c1ccc(OCc2nnn(CC(=O)NS(=O)(=O)c3ccc(C)cc3)c2-c2ccccc2)cc1	none (no result: Keap1-Nrf2 PPI, C-LANA FP, Cardiac RTF inh, RTF Ca sens act)
CS(=O)(=O)Nc1nc2n(n1)C(c1ccccc1)C=C(c1ccc(Br)cc1)N2 (stereo unspecified)	Keap1-Nrf2 PPI 35.4, C-LANA FP 73.8, eLon inh 99.3, RTF Ca sens act 82.2
COc1cc(NC(=O)CCl)ccc(=O)c1	none (no result: Keap1-Nrf2 PPI, C-LANA FP, Cardiac RTF inh, RTF Ca sens act)
CC(C)[C@H](NS(=O)(=O)c1ccccc1)C(=O)OCC(=O)NC(=O)NC1CCCCC1	none
COc1ccccc1Cc1c(-c2ccc(C#N)cc2)nc2c(Cl)cc(C(F)(F)F)cn12	none (no result: Keap1-Nrf2 PPI, C-LANA FP, Cardiac RTF inh, RTF Ca sens act)
O=S(=O)(O)c1cc(O)c2cc(Nc3ccccc3)ccc2c1	C-LANA FP 93
Nc1ccc(N)c(C(=O)O)c1	C-LANA FP 110, eLon inh 43
CCN1CCN(c2c(/C=C3\SC(=S)N(Cc4ccco4)C3=O)c(C)c(C#N)c(=O)n2C)CC1	RTF Ca sens act 62.4
COc1cc(/C=C(\C#N)c2nc3ccccc3[nH]2)cc(OC)c1O	RTF Ca sens act 32
N=C1/C(=C/c2cccn2Cc2ccc(F)cc2)C(=O)N=C2SC=CN12	none
O=C(CN1C(=O)/C(=C/c2ccco2)SC1=S)Nc1ccc(O)c(C(=O)O)c1	C-LANA FP 101
COc1ccc(CCNC(=O)CNCC(c2ccccc2)N(C)C)cc1OC (stereo unspecified)	none
CCOC(=O)CSc1ccc2ccccc2n1	none
Cc1ccc(N2C(=O)[C@@H]3[C@H](C2=O)C2CCCN2[C@@H]3C(=O)c2ccccc2)cc1 (stereo partly specified)	RTF Ca sens act 31.3
O=C(NN=Cc1c(O)ccc2ccccc12)c1ccncc1	RTF Ca sens act 31
C=CCNC(=O)/C(C#N)=C/c1ccc(C)o1	none
COc1ccc(C(=O)c2sc3nc(C)cc(-c4cccs4)c3c2N)cc1OC	RTF Ca sens act 44.5
CCNC(=S)N/N=C/c1sc(N2CCCCC2)nc1-c1cccs1	RTF Ca sens act 32.8
COC(=O)c1cc2c(-c3ccccc3)cc3ccccn3c-2c1C(=O)OC	none
COCCN1C(=O)/C(=C/c2ccc(N3CCCC3)cc2)SC1=S	RTF Ca sens act 80.4
CN1CC=C2C(C#N)=C(N)C(C#N)(C#N)C(CCc3ccccc3)C2C1 (stereo unspecified)	Keap1-Nrf2 PPI 20.4, eLon inh 33.4, RTF Ca sens act 35.1
Cc1ccc(CNc2ccc3c(c2)OCO3)cc1	eLon inh 24, RTF Ca sens act 39
Cc1ccc(/C=C2\SC(=S)N(/N=C/c3cc([N+](=O)[O-])ccc3O)C2=O)o1	C-LANA FP 73.6
O=C(NC12CC3CC(CC(C3)C1)C2)c1ccc(-c2ccccc2Cl)o1	eLon inh 19
COC(=O)c1ccc(COC(=O)CCNS(=O)(=O)c2ccc(C)c(C)c2)cc1	none
COc1ccc(S(=O)(=O)N2CCCCCC2)cc1C(=O)N(CC(C)C)C1CCS(=O)(=O)C1 (stereo unspecified)	none
Cc1ccc(NC(=O)C(=O)Nc2ccc(C)cn2)nc1	none
CCCOc1cc(N(CC)CC)ccc1/C=C(/C#N)c1nc2ccc(C)cc2[nH]1	RTF Ca sens act 61
C=CCN1C(=O)c2cccc3c(Br)ccc(c23)C1=O	none
Cn1cc(/C=C2\SC(=S)N(NC(=O)c3cccc(Cl)c3)C2=O)c2ccccc21	RTF Ca sens act 45
O=C1c2cccc3cccc(c23)C(=O)N1CCO	none (no result: Keap1-Nrf2 PPI, C-LANA FP, Cardiac RTF inh, RTF Ca sens act)
CCOC(=O)/C(C#N)=C/C=C1/C=CC=CN1C	none
CSC1=NSC2=NC(=O)/C(=C/c3coc4ccccc4c3=O)C(=N)N12	RTF Ca sens act 287
C/C(=C\C=C(C#N)C#N)c1cc(C#N)c(N)o1	RTF Ca sens act 149
O=C(NCCc1ccc(F)cc1)c1coc(=O)c(Br)c1	none
CCOC(=O)C1C(=O)C=C(c2ccc(C)cc2)CC1c1ccccc1 (stereo unspecified)	none
CCOc1ccc(C2C(C#N)=C(N)SC(N)=C2C#N)cc1OCC	RTF Ca sens act 41.7
CN(C)c1ccc(/C=N/N(CCO)C2=NS(=O)(=O)c3ccccc32)cc1	RTF Ca sens act 316
COc1ccc(C2C(C(=O)c3cccs3)=C(O)C(=O)N2c2nnc(C)s2)cc1OC (stereo unspecified)	Keap1-Nrf2 PPI inconclusive, eLon inh 37.5, RTF Ca sens act 80.1
O=C1CC(c2ccc(O)c(O)c2)Oc2c1ccc(O)c2O (stereo unspecified)	C-LANA FP 96.7
Cc1cc2n(n1)C(c1ccccc1)CC(c1ccc(Br)cc1)=N2 (stereo unspecified)	eLon inh 60
CCCCN(C(=O)c1cc(S(=O)(=O)N2CCOCC2)ccc1Cl)c1c(N)n(CC(C)C)c(=O)[nH]c1=O	none
COc1ccccc1C=C1CCc2ccccc2C1=O	none (no result: Keap1-Nrf2 PPI, C-LANA FP, Cardiac RTF inh, RTF Ca sens act)
CCOC(=O)CN1C(=O)S/C(=C/c2ccc(N3CCCCC3)o2)C1=O	RTF Ca sens act 70
COc1ccc(NC(=O)COc2ccccc2C(N)=O)cc1S(=O)(=O)N1CCCCC1	none (no result: Keap1-Nrf2 PPI, C-LANA FP, Cardiac RTF inh, RTF Ca sens act)
O=C(N/N=C/c1ccc(O)c(O)c1O)/C(=C/c1ccc([N+](=O)[O-])cc1)NC(=O)c1ccccc1	eLon inh 26.8
CCOc1cc(N(CC)CC)ccc1/C=C(/C#N)c1nc2ccccc2[nH]1	RTF Ca sens act 106
Cc1ccc(C)c(N2CCN(C(=O)CN3C(=S)NC(C)(C)CC3C)CC2)c1 (stereo unspecified)	RTF Ca sens act 31
CN1/C(=C/C=N/n2cnnc2)C(C)(C)c2ccccc21	none
COc1ccccc1C(=O)NC(=O)COC(=O)Cn1[nH]c(=O)c2ccccc2c1=O	none
CCC(c1nc2ccccc2[nH]1)N(C(=O)C1=NNC(=O)CC1)c1ccccc1 (stereo unspecified)	none (no result: Keap1-Nrf2 PPI, C-LANA FP, Cardiac RTF inh, RTF Ca sens act)
O=C(CSC1=NNC(c2ccccn2)S1)Nc1ccccc1 (stereo unspecified)	none
CCn1cc(/C=C/c2cc[n+](C)cc2)c2ccccc21	RTF Ca sens act 371
CC[n+]1c(/C=C/C=C/N(C(C)=O)c2ccccc2)sc2ccccc21	RTF Ca sens act 421
O=C1CCC/C(=N/NC(=O)c2sc3ccccc3c2Cl)C1	RTF Ca sens act 36.5
CCN1C(=O)/C(=C\C=C\c2ccccc2[N+](=O)[O-])SC1=S	none
O=C(c1cccc(S(=O)(=O)Nc2ccc(F)cc2)c1)N1CCCC1	none
O=C1c2ccccc2C(c2nnnn2Cc2ccccc2)N1Cc1ccco1 (stereo unspecified)	none (no result: Keap1-Nrf2 PPI, C-LANA FP, Cardiac RTF inh, RTF Ca sens act)
